DUX4 inh: DUX4-mediated transcription inhibition; activity change, negative = inhibition, % (no concentration beside the values); 293T-iDUX4 ZSCAN4-Gaussia luciferase reporter, 24 h; stronger effect = lower value; 37,000 tested, 0.8% active; AID 1224904;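 active = mean inhibition of at least 10% in the main channel, exceeding the control channel by a set limit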;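 also: 0% = median of neutral control wells and -100% = median of positive control wells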
* hit, by the source's call. This excerpt belongs to a sample that is enriched for hits.

SMILES	DUX4 inh
COC(=O)[C@@H]1[C@@H](CO)[C@@H]2Cn3c(ccc(-c4cncnc4)c3=O)[C@H]1N2S(=O)(=O)c1ccccc1C	-16.5*
O=C(Cc1ccccc1)N1C[C@H]2[C@@H](c3ccccc31)[C@H](CO)N2Cc1ccccc1	1.8
COC(=O)[C@@H]1[C@@H](CO)[C@@H]2Cn3c(ccc(-c4cccnc4)c3=O)[C@H]1N2S(=O)(=O)c1ccccc1C	2.3
O=C(Cc1ccncc1)N1CCCCN2[C@@H](CO)[C@@H](c3ccc(-c4ccncc4)cc3)[C@@H]2C1	13.8
O=C(Cc1ccncc1)N1CCCCN2[C@H](CO)[C@@H](c3ccc(C#Cc4ccccc4F)cc3)[C@H]2C1	-27.9*
O=C(Cc1cccnc1)N1CCCCN2[C@H](C1)[C@@H](c1ccc(C#CC3(O)CCCC3)cc1)[C@@H]2CO	12.4
COC(=O)[C@H]1[C@H](CO)[C@H]2Cn3c(ccc(-c4cccnc4)c3=O)[C@@H]1N2S(=O)(=O)c1ccccc1C	-1.8
O=C(Cc1ccccc1)N1CC2(C1)[C@@H](c1ccccc1)[C@H](CO)N2Cc1cccc(F)c1	-9.7
O=C(Cc1ccncc1)N1CCCCN2[C@H](CO)[C@H](c3ccc(-c4ccncc4)cc3)[C@@H]2C1	12.4
O=C(Cc1ccccn1)N1CC2(C1)[C@H](c1ccccc1)[C@@H](CO)N2Cc1ccccn1	-8.7

Bioassay records from PubChem BioAssay.
